Consider 49 molecules from ChEMBL document CHEMBL5606458, “ASAP - ZIKV NS2B-NS3 protease fluorescence single point” (2024).

The term inhibition denotes the drop in the measured response relative to a control, in per cent.

SMILES strings stand for the structures. In all, about 2,700 compounds went through this assay and about 160 (5.9%) showed an effect of 50% or more. This excerpt belongs to a sample that is enriched for strong results.

The target of the assay is Nonstructural protein 3 (Zika virus) (UniProt A0A024AXB9).
Sequence of Nonstructural protein 3 (Zika virus) (A0A024AXB9 as listed by the source): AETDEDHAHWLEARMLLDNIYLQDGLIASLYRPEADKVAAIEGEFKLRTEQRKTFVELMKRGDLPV
Where [1] appears, read: PRVABC59, Concentration 15.0 uM, Number of replicates 1.0.
[2] abbreviates: PRVABC59, Concentration 50.0 uM, Number of replicates 1.0.

Consider `O=C(NCCNC(=O)c1cc(Cl)ccc1NS(=O)(=O)c1ccc(Oc2ccccc2Cl)cc1)c1ccccc1Cl`, for which the inhibition under setting [1] came to 25%.

On to `NC(=O)[C@H](Cc1ccc(O)cc1)NC(=O)C1CCN(c2ccc(C=O)cc2)CC1`, for which the inhibition under setting [2] was 27%.

`O=C(c1cc(Cl)ccc1NS(=O)(=O)c1ccc(Oc2ccccc2Cl)cc1)N1CCC(n2c(=O)[nH]c3ccccc32)CC1`: the inhibition under setting [1] worked out at 15.6%.

On to `CC(C)(CO)NC(=O)c1cc(Cl)cc(NC(=O)Cc2cccc(N3CCOCC3)c2)c1`, for which the inhibition is, setting by setting: (PRVABC59, Concentration 49.5 uM, Number of replicates 2.0, Standard deviation 3.0522593855592395 %) -2.52%; (PRVABC59, Concentration 99.01 uM, Number of replicates 2.0, Standard deviation 3.368926317951112 %) -0.793%; (PRVABC59, Concentration 198.0 uM, Number of replicates 2.0, Standard deviation 2.506775358140388 %) 0.389%.

With `O=C(c1cc(Cl)ccc1NS(=O)(=O)c1ccc(Oc2ccccc2Cl)cc1)N1CCC[C@H](C(F)(F)F)C1`, under setting [1], the inhibition is 20.5%.

As for `CN(Cc1cccc2ccccc12)C(=O)c1cc(Cl)ccc1NS(=O)(=O)c1ccc(Oc2ccccc2Cl)cc1`, the inhibition under setting [1] came out at 19.1%.

`O=C(NCCc1c[nH]cn1)[C@@]1(c2ccc(F)cc2)CCCNC1`: the inhibition amounted to 1.12% (PRVABC59, Concentration 50.0 uM, Number of replicates 2.0, Standard deviation 1.8533531884648646 %); 2.94% (PRVABC59, Concentration 100.0 uM, Number of replicates 2.0, Standard deviation 1.243259032729753 %); 1.26% (PRVABC59, Concentration 200.0 uM, Number of replicates 2.0, Standard deviation 0.45116199355607794 %).

In the case of `Cc1cc(Br)cc(NC(=O)c2cc(Cl)ccc2NS(=O)(=O)c2ccc(Oc3ccccc3Cl)cc2)c1`, the inhibition under setting [1] was found to be 53.6%.

Consider `O=C(Nc1ccc2c(c1)OCCO2)c1cc(Cl)ccc1NS(=O)(=O)c1ccc(Oc2ccccc2Cl)cc1`, for which the inhibition under setting [1] worked out at 63.8%.

Consider `O=C(NCc1ccc2c(c1)OCCO2)c1cc(Cl)ccc1NS(=O)(=O)c1ccc(Oc2ccccc2Cl)cc1`, for which the inhibition under setting [1] stood at 24.8%.

Take `O=C(Nc1cccc(Br)c1)c1cc(Cl)ccc1NS(=O)(=O)c1ccc(Oc2ccccc2Cl)cc1`: the inhibition under setting [1] came to 43.8%.

Turning to `O=C(CNC(=O)c1cc(Cl)ccc1NS(=O)(=O)c1ccc(Oc2ccccc2Cl)cc1)c1ccccc1F`, under setting [1], the inhibition was determined as 40.7%.

On to `O=C(CNC(=O)c1cc(Cl)ccc1NS(=O)(=O)c1ccc(Oc2ccccc2Cl)cc1)c1ccc([N+](=O)[O-])cc1`, for which, under setting [1], the inhibition was 33%.

Regarding `Cc1cc(NC(=O)c2cc(Cl)ccc2NS(=O)(=O)c2ccc(Oc3ccccc3Cl)cc2)cc(C)c1Br`, under setting [1], the inhibition was determined as 27.6%.

With `O=C(Nc1cccc(I)c1)c1cc(Cl)ccc1NS(=O)(=O)c1ccc(Oc2ccccc2Cl)cc1`, the inhibition under setting [1] worked out at 48.1%.

As to `O=C(Nc1ccc2c(c1)OC(F)(F)O2)c1cc(Cl)ccc1NS(=O)(=O)c1ccc(Oc2ccccc2Cl)cc1`, the inhibition under setting [1] worked out at 50%.

As for `O=C(Nc1ccc(I)cc1)c1cc(Cl)ccc1NS(=O)(=O)c1ccc(Oc2ccccc2Cl)cc1`, the inhibition under setting [1] was determined as 58.1%.

On to `O=C(Nc1ccc(I)c(F)c1)c1cc(Cl)ccc1NS(=O)(=O)c1ccc(Oc2ccccc2Cl)cc1`, for which the inhibition under setting [1] was found to be 37.6%.

As for `O=C(CNC(=O)c1cc(Cl)ccc1NS(=O)(=O)c1ccc(Oc2ccccc2Cl)cc1)c1ccc(O)cc1`, the inhibition under setting [1] stood at 52.2%.

For the molecule `Cc1cc(CO)c2cccc(Nc3cc(O)[nH]n3)c2n1`, the inhibition (PRVABC59, Concentration 49.95 uM, Number of replicates 2.0, Standard deviation 1.761368724187627 %) was determined as 18.3% and the inhibition (PRVABC59, Concentration 99.9 uM, Number of replicates 2.0, Standard deviation 1.139118047569397 %) came out at 23.8%.

With `Cn1cc(CNC(=O)c2ccccc2-c2cccnc2)cn1`, the inhibition runs as follows: (PRVABC59, Concentration 49.5 uM, Number of replicates 2.0, Standard deviation 0.5877340250731194 %) 0.299%; (PRVABC59, Concentration 99.01 uM, Number of replicates 2.0, Standard deviation 0.42986369479040104 %) -0.679%; (PRVABC59, Concentration 198.0 uM, Number of replicates 2.0, Standard deviation 0.566811449656849 %) -0.69%.

In the case of `O=Cc1ccc(N2CCC(C(=O)N[C@H](CO)[C@H](O)c3ccc([N+](=O)[O-])cc3)CC2)cc1`, the inhibition under setting [2] amounted to 25.6%.

`N#Cc1ccc(Cl)c(NC(=O)C2CCN(c3ccc(C=O)cc3)CC2)c1`: the inhibition under setting [2] came to 23.1%.

Turning to `O=Cc1ccc(N2CCC(C(=O)NCc3ccccc3-n3cccn3)CC2)cc1`, the inhibition (PRVABC59, Concentration 10.0 uM, Number of replicates 1.0) came out at 21.4%.

In the case of `N=C(N)NC[C@@H]1CCCN(C(=O)[C@H](Cc2ccc(CN)cc2)NC(=O)c2ccccc2)C1`, the inhibition was 2.68% (PRVABC59, Concentration 49.5 uM, Number of replicates 2.0, Standard deviation 0.6960698702606968 %); 12.8% (PRVABC59, Concentration 99.01 uM, Number of replicates 2.0, Standard deviation 1.1872902095434084 %); 26.8% (PRVABC59, Concentration 198.0 uM, Number of replicates 2.0, Standard deviation 0.3804343133987339 %).

Regarding `CN(C)CCN(Cc1ccccc1)C(=O)c1cc(Cl)ccc1NS(=O)(=O)c1ccc(Oc2ccccc2Cl)cc1`, under setting [1], the inhibition was 15.1%.

Regarding `Cc1ccc2ccccc2c1NC(=O)C1CCN(c2ccc(C=O)cc2)CC1`, under setting [2], the inhibition turned out to be 19.8%.

For `CN(C)c1ccc(C(=O)Nc2cc(Cl)cc(C(=O)NC(C)(C)CO)c2)nc1`, the inhibition is, setting by setting: (PRVABC59, Concentration 49.5 uM, Number of replicates 2.0, Standard deviation 3.9613998246279105 %) -1.53%; (PRVABC59, Concentration 99.01 uM, Number of replicates 2.0, Standard deviation 2.7948399639930708 %) 0.849%.

As for `Cc1cc(CO)c2cccc(NC(=O)c3cccc(Cn4cncn4)c3)c2n1`, the inhibition was -0.138% (PRVABC59, Concentration 49.95 uM, Number of replicates 2.0, Standard deviation 2.574308180740061 %) and 11.1% (PRVABC59, Concentration 99.9 uM, Number of replicates 2.0, Standard deviation 1.9018768762288814 %).

Turning to `Cc1cnccc1NC(=O)c1ccccc1-c1nc(C(C)C)no1`, the inhibition runs as follows: (PRVABC59, Concentration 49.5 uM, Number of replicates 2.0, Standard deviation 0.2610834999883118 %) -0.098%; (PRVABC59, Concentration 99.01 uM, Number of replicates 2.0, Standard deviation 1.3020487023400833 %) -0.148%; (PRVABC59, Concentration 198.0 uM, Number of replicates 2.0, Standard deviation 1.8545350914642316 %) 0.672%.

With `O=C(c1cc(Cl)ccc1NS(=O)(=O)c1ccc(Oc2ccccc2Cl)cc1)N1CCN(c2ccc(Br)cn2)CC1`, under setting [1], the inhibition was 18.6%.

Take `O=C(NCCc1ccc(Cl)cc1Cl)c1cc(Cl)ccc1NS(=O)(=O)c1ccc(Oc2ccccc2Cl)cc1`: under setting [1], the inhibition was 27.1%.

For the molecule `CN1CCN(C(=O)C2CCN(C(=O)C3CCN(c4ccc(C=O)cc4)CC3)CC2)CC1`, under setting [2], the inhibition came out at 21.1%.

In the case of `O=Cc1ccc(N2CCC(C(=O)N3CCC(N4CCCC4=O)CC3)CC2)cc1`, the inhibition under setting [2] came to 23.2%.

Take `O=C(Nc1ccc(O)cc1[N+](=O)[O-])c1cc(Cl)ccc1NS(=O)(=O)c1ccc(Oc2ccccc2Cl)cc1`: the inhibition under setting [1] was determined as 32.2%.

As to `O=C(Nc1ccc([N+](=O)[O-])c2ccccc12)c1cc(Cl)ccc1NS(=O)(=O)c1ccc(Oc2ccccc2Cl)cc1`, the inhibition under setting [1] was 22.7%.

Turning to `CCCOc1ccc(NC(=O)c2cc(Cl)ccc2NS(=O)(=O)c2ccc(Oc3ccccc3Cl)cc2)cc1`, the inhibition under setting [1] worked out at 43.9%.

For `O=C(Nc1ccc(Oc2ccccc2Cl)cc1)c1cc(Cl)ccc1NS(=O)(=O)c1ccc(Oc2ccccc2Cl)cc1`, under setting [1], the inhibition came to 19.7%.

Take `CC(=O)Nc1ccc(NC(=O)c2cc(Cl)ccc2NS(=O)(=O)c2ccc(Oc3ccccc3Cl)cc2)cc1`: the inhibition under setting [1] came out at 63.1%.

Turning to `O=C(Nc1ccc(Oc2ccc(Cl)cc2)cc1)c1cc(Cl)ccc1NS(=O)(=O)c1ccc(Oc2ccccc2Cl)cc1`, the inhibition under setting [1] was determined as 14.2%.

Regarding `O=C(Nc1cc(Cl)ccc1Br)c1cc(Cl)ccc1NS(=O)(=O)c1ccc(Oc2ccccc2Cl)cc1`, the inhibition under setting [1] is 24.1%.

Regarding `O=C(Nc1ccc2ccccc2c1O)c1cc(Cl)ccc1NS(=O)(=O)c1ccc(Oc2ccccc2Cl)cc1`, the inhibition under setting [1] was 14%.

`O=C(Nc1ccc([N+](=O)[O-])cc1)c1cc(Cl)ccc1NS(=O)(=O)c1ccc(Oc2ccccc2Cl)cc1`: the inhibition under setting [1] is 29.8%.

As for `O=C(Nc1ccccc1)c1cc(Cl)ccc1NS(=O)(=O)c1ccc(Oc2ccccc2Cl)cc1`, under setting [1], the inhibition is 54.2%.

Take `O=C(Nc1cc(Cl)cc(Cl)c1O)c1cc(Cl)ccc1NS(=O)(=O)c1ccc(Oc2ccccc2Cl)cc1`: under setting [1], the inhibition is 74.3%.

Turning to `O=C(Nc1cc(Cl)cc([N+](=O)[O-])c1O)c1cc(Cl)ccc1NS(=O)(=O)c1ccc(Oc2ccccc2Cl)cc1`, under setting [1], the inhibition is 92.4%.

With `CCOc1ccccc1CCNC(=O)c1cc(Cl)ccc1NS(=O)(=O)c1ccc(Oc2ccccc2Cl)cc1`, under setting [1], the inhibition came to 9.83%.

Regarding `CNC(=O)c1cc(Cl)ccc1NS(=O)(=O)c1ccc2[nH]cnc2c1`, under “PRVABC59, Concentration 49.5 uM, Number of replicates 2.0, Standard deviation 2.3657282322003765 %”, the inhibition was -9.41%.

In the case of `Cc1cc(CO)c2cccc(Nc3cc(C)on3)c2n1`, the inhibition (PRVABC59, Concentration 49.95 uM, Number of replicates 2.0, Standard deviation 0.1664787029188791 %) is -8.71%.
